The list is not random: actives were taken first. Their share in the collection is about 7.5%.
Vaccinia Venus: qHTS for Stage-Specific Inhibitors of Vaccinia Orthopoxvirus: Venus Reporter Primary qHTS; Potency, µM (doses to about 36.5 µM), hits mostly inhibitors; 0.46% of 330,000 active; Vaccinia virus Venus reporter expression, fluorescence; calls by dose curve; tested in A549 cells; also: nearly all actives have a fitted effect of over 30% in size
VACV mCherry inh: qHTS for Stage-Specific Inhibitors of Vaccinia Orthopoxvirus: mCherry Reporter Primary qHTS. Vaccinia virus mCherry reporter infection, fluorescence. Potency, µM (highest dose often 36.5 µM), usual class: inhibitors. 0.63% of 310,000 active; calls by dose curve; tested in A549 cells; also: nearly all actives have a fitted effect of over 35% in size
FMDV antiviral: High Throughput Screening for Foot and Mouth Disease Virus Antivirals; FMDV antiviral cell-based qHTS; Potency, µM (highest dose often 57.9 µM), hits mostly inhibitors; 1.2% of 410,000 active; AID 1159524, 2015; calls by dose curve; tested in HEK293T cells; also: read-out not given here; nearly all actives have a fitted effect of over 45% in size
HCMV antiviral: qHTS Assay for inhibitors of the human cytomegalovirus (HCMV). HFF cells, HCMV-luciferase reporter, 72 h; stronger effect = lower value. activity change, negative = inhibition, % at 57.5 µM. 4.5% of 410,000 active; in the data active = activity change below about -60%; inconclusive = no clear call, values can overlap the other calls; inactive = above about -39%
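Luciferase read-out from HCMV-luciferase-infected HFFs (MOI 1 PFU/cell) 72 h post infection at 37C; compounds added after 16 h cell attachment; activity normalized between buffer-only basal and Salinomycin (10uM) inhibitor controls.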
HCV inh: qHTS Assay for Inhibitors of Hepatitis C Virus (HCV). Huh7.5.1 HCVcc-Cre infection, luciferase reporter, 44 h. Potency, µM (titrated, usually from 41.8 µM), actives largely listed as inhibitors. 3.4% of 340,000 active
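Luciferase read-out (15 sec integration) after a 15 min room-temperature substrate step quantifies HCVcc-Cre infection. Cells, 1,000 per well, had compound added 4 h post-plating, then virus at ~0.5 moi, and were cultured 44 h.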
Giardia FBPA inh: qHTS Assay for Inhibitors of Fructose-1,6-bisphosphate Aldolase from Giardia Lamblia. Potency, µM (top dose mostly 59.6 µM), actives largely listed as inhibitors. purified Giardia FBPA. A8B2U2. 0.71% of 290,000 active; also: nearly all actives have a fitted effect of over 55% in size
Target sequence (A8B2U2 whole entry, looked up): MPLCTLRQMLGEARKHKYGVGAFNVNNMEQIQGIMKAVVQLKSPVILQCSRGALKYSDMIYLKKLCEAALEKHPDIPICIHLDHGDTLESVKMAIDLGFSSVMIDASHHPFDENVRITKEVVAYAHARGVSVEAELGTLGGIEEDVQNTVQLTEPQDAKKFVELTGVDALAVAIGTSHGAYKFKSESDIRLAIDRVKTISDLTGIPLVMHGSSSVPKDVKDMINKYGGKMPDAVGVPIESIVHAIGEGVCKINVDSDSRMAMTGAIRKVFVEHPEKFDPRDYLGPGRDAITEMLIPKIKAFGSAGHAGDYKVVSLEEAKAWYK
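40 nM FBPA preincubated 10 min at RT with compound (up to 57.5 uM final), then substrate plus GAPDH/TPI/NAD/arsenate coupling and diaphorase/resazurin added. Fluorescence read after 20 min at RT, 525/598 nm.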
Each line names hits and unclear results; the compound was inactive in the other large screens; ! = a repeat was not active. Unless noted, calls follow the shape of the dose curve; as a rule, active = well fitted curve in the direction sought with a large enough effect; inconclusive = small, poorly fitted or top-dose-only effect, or another doubt; inactive = no such curve, though single readings can be large; an effect the other way counts as inactive or inconclusive.

Cc1ccc(-n2c(SCC(=O)Nc3cccc(S(=O)(=O)NC4=NCCCCC4)c3)nc3ccccc3c2=O)cc1	HCMV antiviral -66.3, HCV inh inconclusive
COc1cccc2[nH]c(C(=O)NCC3CCCO3)cc12 (stereo not drawn)	Giardia FBPA inh inconclusive (no result: Vaccinia Venus, VACV mCherry inh)
COc1cc(/C=N/Nc2nncn2N)ccc1OCc1c(C)no[n+]1[O-]	HCV inh inconclusive, Giardia FBPA inh 5µM (no result: Vaccinia Venus, VACV mCherry inh)
O=C(CSc1nc2ccccc2c(=O)n1-c1ccc(F)cc1F)Nc1ccc2c(c1)CCC2	HCMV antiviral -71.9, HCV inh inconclusive (no result: Vaccinia Venus, VACV mCherry inh)
Cc1ccc(C)c(NS(=O)(=O)c2cc3c4c(c2)CC(=O)N4CCC3)c1	HCV inh inconclusive (no result: Vaccinia Venus, VACV mCherry inh, Giardia FBPA inh)
O=C(Nc1ccc(Cl)cc1Cl)c1ccc2c(=O)n3c(nc2c1)CCC3	none (no result: Giardia FBPA inh)
Cc1ccc(C(=O)C[n+]2cccc3cc(C)ccc32)cc1	none
COc1cccc(C(=O)NCC2(c3ccc(OC)c(OC)c3)CCCC2)c1	none (no result: Vaccinia Venus, VACV mCherry inh)
COc1ccc2c(c1)c1c(c(=O)n(Cc3ccccc3)c(=O)n1CC(=O)NCc1ccccc1Cl)n2C	none (no result: HCV inh, Giardia FBPA inh)
Nc1cc(-c2ccc(Br)cc2)nn1Cc1ccccc1	VACV mCherry inh inconclusive, HCMV antiviral -77, HCV inh 1.3µM
Cc1ccc(C)c(N2CCN(c3ncccc3[N+](=O)[O-])CC2)c1	HCV inh 11.2µM
O=C1c2ccccc2C(=O)c2cc(NC(=O)C3CC3)ccc21	none
COc1ccc(CN2CCOc3ccc(C(O)c4cccnc4)cc3C2)c(F)c1 (stereo not drawn)	none (no result: HCMV antiviral, HCV inh, Giardia FBPA inh)
O=C(Nc1c(Cl)ccc2nsnc12)c1ccc([N+](=O)[O-])o1	HCMV antiviral -105.8, HCV inh inconclusive (no result: Vaccinia Venus, VACV mCherry inh)
CCOC(=O)c1ccc(NC(=O)c2ccccc2[N+](=O)[O-])cc1	HCV inh inconclusive
O=C(CS(=O)(=O)c1ccc(Cl)cc1)Nc1nnc(-c2cccs2)o1	none (no result: Vaccinia Venus, VACV mCherry inh, Giardia FBPA inh)
O=C(OCCOc1cccc(Cl)c1)c1cc(S(=O)(=O)N2CCOCC2)ccc1F	HCV inh 25µM (no result: Giardia FBPA inh)
Cc1cccc(C)c1NC(=S)NC(C)(C)CO	none (no result: Vaccinia Venus, VACV mCherry inh)
CN1/C(=C\C(=S)NC(=O)c2ccccc2Cl)C(C)(C)c2ccccc21	HCMV antiviral -84, HCV inh inconclusive
COc1cccc(CN(C)C(=O)c2cc(COc3ccc4ncccc4c3)on2)c1	FMDV antiviral 11µM, HCMV antiviral -86, HCV inh 5.6µM
Nc1nc(NS(=O)(=O)c2ccc(Cl)cc2)nn1-c1ccccc1	none
O=C(Nc1c(Cl)ccc2nsnc12)c1ccc(Br)o1	none (no result: HCV inh, Giardia FBPA inh)
COc1ccc(C(NC(=O)C(C)C)c2ccc3cccnc3c2O)cc1 (stereo not drawn)	Vaccinia Venus inconclusive, VACV mCherry inh 4.5µM, FMDV antiviral inconclusive, HCMV antiviral -99, HCV inh 2µM
COc1ccc(C(=O)C(C)OC(=O)C2CC3CCCC(C2)C3=O)cc1 (stereo not drawn)	none (no result: HCV inh, Giardia FBPA inh)
CCOC(=O)c1ccc(NC(=O)c2nc(SC(C)C)ncc2Cl)cc1	none (no result: HCV inh, Giardia FBPA inh)
Cc1cccc(CC2C(=O)Nc3ccccc32)c1 (stereo not drawn)	HCMV antiviral -70.0 (no result: HCV inh, Giardia FBPA inh)
CCc1cc(=O)oc2cc(C)c3c(C)coc3c12	HCV inh 11µM (no result: Vaccinia Venus, VACV mCherry inh)
COc1cccc(-c2csc(N3CCN(C(=O)Nc4ccc(F)cc4)CC3)n2)c1	Vaccinia Venus inconclusive, VACV mCherry inh inconclusive, FMDV antiviral inconclusive, HCMV antiviral inconclusive, HCV inh 7.94µM
Cc1ccc2ccc3cccnc3c2n1	Vaccinia Venus inconclusive, HCMV antiviral -78, HCV inh inconclusive (no result: Giardia FBPA inh)
O=C(c1ccc(F)cc1)C1CCN(C(=O)c2ccccc2F)CC1	none (no result: Vaccinia Venus, VACV mCherry inh)
CCN1/C(=C/c2ccc3cc(C)ccc3[n+]2C)Sc2ccc3sccc3c21	HCMV antiviral -95.6, HCV inh inconclusive (no result: Vaccinia Venus, VACV mCherry inh)
CC(C)(C)C(=O)Nc1ccc2nc(SCC(=O)N3CCCC3)sc2c1	none (no result: HCV inh, Giardia FBPA inh)
COc1ccc(N2C(=O)NC3CC2(C)Oc2ccc(Cl)cc23)cc1OC (stereo not drawn)	VACV mCherry inh inconclusive
Cc1nc(N2CCOCC2)sc1C=O	none (no result: Vaccinia Venus, VACV mCherry inh)

Screens deposited in PubChem BioAssay by National Center for Advancing Translational Sciences (NCATS).
